# According to the supplement of paper PMC3334620:
# Over roughly 33,000 sequences, “E-score (-0.5 to 0.5)” has its median near -0.054; the highest 2% begin near 0.39. The full list was thinned out, with the highest values kept by preference.
# Target: Ylr278c (UniProt Q05854)
# Test: PBM E-score (8-mer binding enrichment) (E-score (-0.5 to 0.5)); higher = stronger / more preferred TF binding
# Conditions: protein concentration: 200 nM; construct: GST-DNA-binding domain
# Method: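 Universal 'all 10-mer' protein binding microarrays (Agilent AMADID 015681) probed with GST-tagged S. cerevisiae TFs (full-length or DBD) made by in vitro transcription/translation (PURExpress), about 100-200 nM. Bound TF was detected with fluorescent anti-GST. Each ungapped 8-mer (which stands for itself and its reverse complement) is scored by the PBM enrichment score (E-score), a modified Wilcoxon-Mann-Whitney statistic from -0.5 to +0.5, computed with the Universal PBM Analysis Suite. Scale: above 0.35 generally sequence-specific binding.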
# UniProt Q05854, sequence (Q05854 whole entry): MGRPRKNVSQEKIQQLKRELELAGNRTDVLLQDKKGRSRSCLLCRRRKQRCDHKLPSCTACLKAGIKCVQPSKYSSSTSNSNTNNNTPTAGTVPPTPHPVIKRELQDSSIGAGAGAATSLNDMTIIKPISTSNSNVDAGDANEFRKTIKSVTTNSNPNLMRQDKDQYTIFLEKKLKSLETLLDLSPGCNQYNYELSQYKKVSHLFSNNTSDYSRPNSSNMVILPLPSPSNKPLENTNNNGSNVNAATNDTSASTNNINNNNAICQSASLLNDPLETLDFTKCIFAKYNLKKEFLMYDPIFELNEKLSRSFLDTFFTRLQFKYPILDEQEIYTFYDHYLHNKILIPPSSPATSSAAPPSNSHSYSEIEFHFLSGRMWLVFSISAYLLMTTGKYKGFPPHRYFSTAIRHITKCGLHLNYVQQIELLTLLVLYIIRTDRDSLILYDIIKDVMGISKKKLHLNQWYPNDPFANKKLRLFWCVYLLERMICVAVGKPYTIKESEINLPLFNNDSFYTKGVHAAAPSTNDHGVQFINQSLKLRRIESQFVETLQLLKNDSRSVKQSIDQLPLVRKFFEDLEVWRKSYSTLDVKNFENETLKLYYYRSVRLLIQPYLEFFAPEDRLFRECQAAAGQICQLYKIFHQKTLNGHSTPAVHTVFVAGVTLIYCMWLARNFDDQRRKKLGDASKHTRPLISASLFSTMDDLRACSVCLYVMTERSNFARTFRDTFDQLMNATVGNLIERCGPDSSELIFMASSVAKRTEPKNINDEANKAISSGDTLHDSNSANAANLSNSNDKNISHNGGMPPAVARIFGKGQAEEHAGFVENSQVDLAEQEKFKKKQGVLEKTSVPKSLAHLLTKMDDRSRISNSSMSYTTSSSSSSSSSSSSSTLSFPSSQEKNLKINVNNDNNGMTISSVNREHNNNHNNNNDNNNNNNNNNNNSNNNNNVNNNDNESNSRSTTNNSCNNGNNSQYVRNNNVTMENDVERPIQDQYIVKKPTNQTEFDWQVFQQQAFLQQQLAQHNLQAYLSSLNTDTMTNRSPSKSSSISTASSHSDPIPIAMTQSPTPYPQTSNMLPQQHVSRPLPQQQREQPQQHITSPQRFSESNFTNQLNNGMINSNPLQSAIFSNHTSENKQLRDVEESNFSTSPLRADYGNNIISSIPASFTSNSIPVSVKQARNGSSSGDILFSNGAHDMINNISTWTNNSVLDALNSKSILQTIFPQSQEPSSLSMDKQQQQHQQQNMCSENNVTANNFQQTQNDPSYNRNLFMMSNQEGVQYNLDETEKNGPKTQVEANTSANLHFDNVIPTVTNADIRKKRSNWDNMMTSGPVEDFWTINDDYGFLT
row,Sequence,PBM E-score
1,GAACCGTA,-0.0428
2,AAACCTCC,0.147
3,AAGGCACA,-0.231
4,TACGGACA,0.257
5,CCCGAGAA,0.293
6,ACCCAGTC,-0.0927
7,ATCGCCGC,0.295
8,ATCCTCCA,-0.301
9,AGGAGACG,-0.12
10,CAGAATGG,-0.0518
11,TCCTCCCA,0.0879
12,AGGAGTAA,0.0423
13,CGAGTCCA,-0.144
14,TGGAATAA,-0.0106
15,ACTCCTAT,-0.0311
16,ATAGATGG,-0.132
17,CACGGACA,0.317
18,AAATCCGG,0.474
19,AATCGGGA,0.231
20,ATGTCCGC,0.403
21,ACGGATCG,0.142
22,CGGAGTCC,0.464
23,ATTCGGGC,0.18
24,GCAGGATA,-0.221
25,CCGGCGCC,0.422
26,CTCTTGGC,-0.239

row,Sequence,PBM E-score
1,GCTCTGGA,-0.1
2,CCCGGCGC,0.338
3,CTCTCCGC,0.325
4,GATGACGC,-0.146
5,CGGGCCCA,0.091
6,GGATTTTA,0.283
7,AAAGATTG,-0.146
8,CTCCGTCC,0.449
9,CGGAGAAC,0.445
10,CAGTCGGA,0.357
11,AGCAAGAC,-0.0712
12,CTACGGAA,0.197
13,GCGGAACA,0.344
14,GTATCGGA,0.431
15,CCGCCCCG,0.42
16,CAACACTC,0.133
17,ACGACCCC,0.0131
18,CTACGGAC,0.261
19,AAGGGCTG,-0.213
20,GCGGAGCA,0.376
21,ATCCTCCG,0.431
22,GGTTTCAC,0.0826
23,AAGCTCCT,-0.0423
24,CATCGGTC,0.15
25,TGCCGGAA,0.435
26,AGGACAAC,-0.163

row,Sequence,PBM E-score
1,CCTAGCTA,-0.246
2,AACGGAGA,0.393
3,TACGCGAA,-0.0238
4,ATTGACCA,-0.196
5,GCACCGGC,0.264
6,CCTTAGAG,-0.172
7,ATTGCTCC,0.256
8,CAAACTCA,-0.0703
9,AGCTGGTG,-0.109
10,CCCCGGGA,0.378
11,AGCCGGAC,0.407
12,AAGCGAAG,-0.0624
13,GACGCTGA,-0.214
14,AAACCCAA,0.0205
15,ATAAGTGA,-0.229
16,GATAGTCA,-0.0752
17,CGGAGCCA,0.402
18,AACTCCTG,0.152
19,CGTGAACG,-0.0842
20,ACAGACTC,-0.109
21,CGAAAGAC,0.133
22,CTTGACAC,-0.193
23,ATCGGAAG,0.332
24,CCGGATCG,0.396
25,AAGGGAAT,-0.149
26,CCGGAGTC,0.451

row,Sequence,PBM E-score
1,CTTAGTCA,-0.184
2,CAAAGCTA,-0.093
3,CCGCCGCC,0.304
4,ACGGAGGA,0.383
5,GATTCGGA,0.363
6,GGGGCGTA,0.0266
7,CTGCGGGC,0.276
8,ATCCGTGA,0.244
9,ATCCATTC,-0.0913
10,AGACACCT,-0.185
11,ACTCTGTA,-0.175
12,GCAACAGA,0.0725
13,AGTATCAC,-0.0655
14,CATGCTGC,-0.0378
15,CGCATAAC,-0.0515
16,GGTATCGA,-0.0372
17,CGAGTTAC,-0.00574
18,CCGACGCC,0.361
19,ACCTCCGA,0.454
20,CCGTCGGA,0.415
21,AACCTTCA,-0.245
22,TCATCGAA,-0.174
23,CGCCTCCG,0.398
24,GACTGGAA,-0.161
25,ACTCCACG,0.0682
26,CCGGATCA,0.385

row,Sequence,PBM E-score
1,AGTGGGAT,-0.00431
2,CGTCCGAC,0.243
3,CTGGAGAA,-0.141
4,TGTCCTAA,-0.233
5,AGGCCTAC,-0.167
6,AGCTAGAC,-0.174
7,TCCGCGAA,0.343
8,AATCTTGA,-0.172
9,CGGCGGAG,0.461
10,GGCCCGGA,0.395
11,AGGAGCTA,-0.144
12,CGGAAATC,0.41
13,CTACTTTC,-0.0554
14,CCGGCCGC,0.327
15,CCTCCGGA,0.467
16,ACACCACT,-0.0175
17,GCGAGTCA,-0.0556
18,AACTCCGC,0.49
19,AGACTCCC,-0.167
20,GATTGCAC,0.0435
21,CGAACGCA,0.106
22,GAAATGAC,-0.0184
23,GGGAATAC,0.176
24,ATGCTCCG,0.425
25,CCGATCCA,0.208
26,ACGGGGGA,0.0207

row,Sequence,PBM E-score
1,TGGAGACA,-0.227
2,ACCGGCCG,0.392
3,TGTGGAAA,-0.0101
4,AGGACAAA,-0.0109
5,ATTTCCGG,0.475
6,CTGAGGGC,-0.251
7,ATCTCCAA,-0.0722
8,AATTGCAC,-0.054
9,GGGGAGAC,0.0986
10,CTCCGGGA,0.468
11,CGCAACAC,0.111
12,CAGTGGCA,-0.225
13,GGGAGACC,-0.0886
14,ATCGGAAA,0.416
15,ATGCGGAG,0.385
16,AGGCCACG,-0.0792
17,CGACGCAA,0.114
18,AGGCACTG,-0.178
19,ACACGGAA,0.288
20,AGACCGGA,0.335
21,ACTTTGCT,-0.141
22,AGAAGGAT,-0.269
23,ACCTTCTA,-0.186
24,CGACTGTA,-0.139
25,CAAGTCCG,0.455
26,CTTTCATC,-0.135

row,Sequence,PBM E-score
1,CCGCCGTA,0.354
2,CAGAGGAG,-0.243
3,AAGCCGGA,0.417
4,AAAAGATC,-0.0655
5,GTTCCGGA,0.45
6,AAGCCCGC,0.266
7,CATCCGCG,0.197
8,CCGGACCC,0.391
9,CCAGCTCG,-0.106
10,ACTTCAGA,-0.0177
11,AAATCTGA,-0.0879
12,CGGAGGTC,0.443
13,ATGAATTA,-0.228
14,ACCTTGTC,-0.192
15,CAGAGACG,-0.0283
16,CTGAGTTC,0.0225
17,TGGTTCAA,-0.118
18,CGGGATTC,0.392
19,CAGGAACA,-0.157
20,GGGACCGA,0.164
21,CAGCCGGG,0.166
